Source: PubChem BioAssay
Shown are actives, neighbours in structure and some others; about 3.9% of the full set was active somewhere.
ERK AVP block – blocks ERK signaling stimulated by vasopressin. HEK293-V1b, vasopressin-stimulated pERK AlphaScreen. Potency, µM (series often up to 57.5 µM), without a hit: at the highest dose activity, negative = inhibition, hits mostly inhibitors. actives 0.99% (n = 72,000). AID 995; also: % is scaled to controls: 0 for no effect and ±100 for the full control effect; nearly all actives have a fitted effect of over 55% in size
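qHTS, compounds titrated on V1b-expressing HEK293 cells. Preincubation 30 min at 37C, vasopressin 25 nM for 5 min, lysis 10 min, bead incubation 5 hr at room temperature.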
Bst PK mod – alters activity of Bacillus stearothermophilus pyruvate kinase. purified pyruvate kinase, luminescence ATP production; ribose 5-phosphate activator present at AC10. Potency, µM. actives 1.2% (n = 51,000); in the data active = potency below about 11 µM; inconclusive = mostly about 12 µM to 25 µM;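 the screen sought inhibitors and activators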;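 also: scaled between full activation by ribose 5 phosphate and full inhibition by luteolin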
FLuc inh – blocks Photinus pyralis firefly luciferase activity | purified firefly luciferase, luminescence, 8 min | Potency, µM (titrated, usually from 57.1 µM), for inactives: at the top dose activity change, negative = inhibition, actives largely listed as inhibitors | actives 2.2% (n = 72,000) | AID 411; also: % is scaled to controls: 0 for no effect and ±100 for the full control effect; nearly all actives have a fitted effect of over 40% in size
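Inhibition of light generation by firefly luciferase from ATP and luciferin was profiled with concentration-response curves per sample, ATP held at 10 uM within the enzyme's linear range. Plates were read by luminescence after an 8-minute ambient incubation.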
GBA mod – modulators of human glucocerebrosidase. P04062. purified enzyme, resorufin glucoside fluorescence (screen aimed at inhibitors), 20 min. Potency, µM. actives 1.1% (n = 48,000); in the data active = potency below about 15 µM; inconclusive = mostly about 16 µM to 33 µM;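 also: the screen sought inhibitors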
Target sequence (P04062 whole entry, looked up): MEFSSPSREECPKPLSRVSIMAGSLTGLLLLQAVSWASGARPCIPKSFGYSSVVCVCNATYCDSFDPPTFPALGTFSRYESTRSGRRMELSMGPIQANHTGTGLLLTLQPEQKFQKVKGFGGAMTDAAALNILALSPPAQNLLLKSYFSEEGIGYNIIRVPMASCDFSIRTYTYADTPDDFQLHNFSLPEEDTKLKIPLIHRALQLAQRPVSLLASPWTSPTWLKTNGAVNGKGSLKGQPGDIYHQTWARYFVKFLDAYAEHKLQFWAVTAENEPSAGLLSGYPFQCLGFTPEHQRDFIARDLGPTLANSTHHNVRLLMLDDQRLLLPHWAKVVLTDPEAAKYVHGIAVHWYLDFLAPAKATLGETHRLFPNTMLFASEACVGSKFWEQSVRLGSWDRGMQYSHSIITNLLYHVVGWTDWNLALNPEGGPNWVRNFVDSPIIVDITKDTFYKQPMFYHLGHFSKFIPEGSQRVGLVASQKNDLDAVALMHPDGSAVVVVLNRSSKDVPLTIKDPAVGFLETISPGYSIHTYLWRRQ
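Compounds titrated against 0.2 nM normal enzyme, 30 uM resorufin beta-D-glucopyranoside substrate, citrate/phosphate buffer with taurocholate and tween-20, pH 5.9. Reaction ran 20 min at room temperature; fluorescence (Ex 548/Em 600) gave AC50.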
Active calls of the source: *; i = inactive; ? = inconclusive; nt = no result shown; [ ] = another dose, or the depositor's remark. Unless noted, calls follow the shape of the dose curve; as a rule, active = well fitted curve in the direction sought with a large enough effect; inconclusive = small, poorly fitted or top-dose-only effect, or another doubt; inactive = no such curve, though single readings can be large; an effect the other way counts as inactive or inconclusive. Potency is read from the fitted curve at half-maximal effect.

SMILES	ERK AVP block	Bst PK mod	FLuc inh	GBA mod
CN(C)c1oc(-c2ccc(OCc3ccccc3)cc2)nc1C#N	-30%	2.8*	2%	i
Cn1c(SCc2nc3ccccc3n2CCO)nc2ccccc21	-13%	>57	-3%	>77
COc1ccc(C(=O)/C=C/Nc2cc(C)on2)c(OC)c1	-12%	3.8*	3.2µM*	>77
CC(C)OC(=O)CSc1nnc(-c2ccc(O)cc2)n1Cc1ccccc1	?	nt	25µM*	>77
Cc1ccc2nc3c(cc2c1)c(NC(=O)c1cccnc1)nn3C	?	i	13µM*	i
Cc1ccc(-n2ncc3c(NCCCOC(C)C)ncnc32)c(C)c1	nt	>11	-2%[25.5 µM]	nt
C[C@@H]1/C(=N/O)CC2C[C@@H]1C2(C)C	12%	nt	nt	nt
CCOC(=O)c1sc(NC(=O)CSc2nnc(-c3ccco3)n2CC)c(C(=O)OCC)c1C	9%	>57	-1%	>77
COc1ccccc1OCc1nnc(SCC(=O)c2cc(Cl)ccc2OC)o1	32µM*	>57	4%	>77
N#CCc1ccccc1[N+](=O)[O-]	15%	nt	nt	nt
CCn1c(SCC(=O)OC(C)C)nnc1-c1cccc(Cl)c1	9%	>57	5%	>77
CCCSc1nc2c(c(=O)[nH]c(=O)n2C)n1Cc1ccc(C)cc1	-7%	>57	1%	>77
NC(=O)c1ccc(-c2nc(-c3ccc4c(c3)OCO4)c(-c3ccccn3)[nH]2)cc1	?	nt	7.9µM*	nt
CCc1ccc2oc(-c3cc(N)ccc3Cl)nc2c1	3%	2.9*	2.5µM*	>77
CCn1c(=O)c(=O)[nH]c2cc(C(=O)Nc3ccc(S(=O)(=O)N4CCCC4)cc3)ccc21	24%	>57	0%	5.1*
CCOC(=O)CSc1nnc(-c2ccccc2NC(=O)c2ccccc2)o1	9%	>57	3%	8.3*
Oc1cc(CN2COc3ccccc32)c(O)cc1CNC1CCCCC1	5%[11.5 µM]	nt	-10%[11.4 µM]	nt
O=C(NC1CC2CCC(C1)N2C(=O)NC1CCCCC1)NC12CC3CC(CC(C3)C1)C2 (centres undefined)	21%	>57	1%	>77
CN1CCN(c2nc(C(N)=O)cc(-c3ccccc3)n2)CC1	nt	11*	1%[25.5 µM]	nt
O=C(Nc1ccc(Cc2ccncc2)cc1)c1ccc(S(=O)(=O)N2CCOCC2)cc1	18%	>57	-1%	nt
CC(C)=CCC/C(C)=C/CO/N=C1/C[C@@H](O)[C@@H](O)[C@@H]2[C@@H]3C(=O)N(c4cccc(Oc5ccccc5)c4)C(=O)[C@H]3CC[C@@H]12	7%[11.5 µM]	nt	0%[11.4 µM]	nt
COCCn1c(SCC(=O)c2ccc3c(c2)OCCO3)nnc1-c1ccco1	2%	>57	-4%	>77
CO[C@@H]1COC(=O)[C@H](C)NC(=O)C/C=C\[C@@H](C)[C@H](OC)COC(=O)[C@H](C)NC(=O)C/C=C\[C@H]1C	37%[11.5 µM]	nt	1%[11.4 µM]	nt
Cc1ccnc(NC(=O)CCC2CCCCC2)c1	-2%	nt	20µM*	i
CC(=O)OC1CCC2(C)C(=CCC3C2CCC2(C)C3C[C@@H]3O[C@]32C(C)=O)C1 (some centres undefined)	-4%	nt	nt	nt
SMILES	ERK AVP block	Bst PK mod	FLuc inh	GBA mod
CCOC(=O)c1ccc2nc(NC(=O)c3cccs3)sc2c1	-7%	i	7.9µM*	>77
Cc1ccc2nc(NC(=O)COC(=O)c3ccco3)sc2c1	10%	nt	-14%	>77
CN(C)S(=O)(=O)c1ccc2nc(NC(=O)c3cccnc3)sc2c1	?	i	13µM*	>77
O=C(COC(=O)c1cccc(NC(=O)c2ccco2)c1)c1ccc(Br)cc1	16µM*	nt	2.5µM*	nt
COc1cccc(Cn2c(=O)c(-c3ccccc3)nc3cnc(N(C)C)nc32)c1	283%	nt	-2%[11.4 µM]	nt
CC(C)c1c(O)ccc2c1CCC1C(C)(C)CCC[C@@]21C (some centres undefined)	20%	nt	nt	nt
Cc1nc2cnc(N(C)C)nc2n(C)c1=O	16µM*	nt	0%[11.4 µM]	nt
CCC/C=C(\CCC)C(NS(C)(=O)=O)c1ccccc1 (centres undefined)	5%	nt	nt	nt
CN1CCN(C(=O)CSc2nc(-c3ccncc3)ccc2C#N)CC1	nt	>26	1%[25.5 µM]	nt
COc1ccc(N(CC(=O)Nc2ccc(C)c(C)c2)S(=O)(=O)c2c(C)n[nH]c2C)cc1	8%	>57	0%	15*
C[C@@H](CC(=O)O)[C@@H](N)C(=O)O	6%	nt	0%	nt
CCCCCCCCCCCCCCCCCC(=O)NC[C@@H](COP(=O)([O-])OCC[N+](C)(C)C)OCC	31%	nt	-7%	nt
O=C(CCNc1ccccc1)c1ccc2c(c1)OCO2	-4%	nt	16µM*	>77
O=C(Nc1ccc(N2CCCCC2)c(Cl)c1)c1ncn[nH]1	16%	nt	10µM*	>77
CC(C)=CCC/C(C)=C\COc1c2ccoc2cc2oc(=O)ccc12	75%	nt	nt	nt
COc1ccccc1Nc1nc2ccccc2[nH]1	-10%	nt	13µM*	>77
